# “And” between values parts separate entries of the source, which are not always exact repeats. Identical values can stand only once. The source made the active and inactive calls. The calls were made as follows: active = hit-call score of the fitted dose curve at least 0.9, where 1 is the maximum; inactive = score below 0.9.
# Read-out: flavin-containing dimethylaniline monooxygenases 3 (FMO3), FMO3 (gene 2328)
# Experiment: LTEA_HepaRG_FMO3: Life Technologies and Expression Analysis (LTEA) Assay for flavin-containing dimethylaniline monooxygenases 3 (FMO3) using HepaRG (AID 2283453);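 as to AC50: FMO3 transcript by TaqMan qRT-PCR normalized to ACTB GAPDH and POLR2A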
# Conditions: mRNA level, 48 h; actives raise or lower the signal
# Description: LTEA_HepaRG is a cell based, multiplexed-readout assay that uses HepaRG, a human liver cell line, with measurements taken at 48 hours after chemical dosing on a 96-well plate.LTEA_HepaRG_FMO3 is one of 102 assay component(s) measured in the LTEA HepaRG cell culture assay. It is a marker of NR mediated metabolism.Data from the assay component LTEA_HepaRG_FMO3 was analyzed into 1 endpoint. This assay endpoint, LTEA_HepaRG_FMO3, was analyzed with bidirectional fitting relative to DMSO as the negative control and baseline of activity. Using a type of inducible reporter, measures of mRNA induction for gain or loss-of-signal activity can be used to understand regulation of transcription factor activity. To generalize the intended target to other relatable targets, this assay endpoint is annotated to the oxidoreductase intended target family, where the subfamily is […].
# A total of 1060 chemcials from the ToxCast library were tested in eight-point concentration-response experiments. Cell culture and cytotoxicity assays were conducted at Thermo Fisher Scientific's Custom Services facility (Madison, WI). A single lot of human HepaRG cells (Thermo Fisher Scientific, Frederick, MD) was used for the cell culture experiments. 96-well format collagen type I coated plates of human HepaRG cells were prepared using established methods. Briefly, cryopreserved HepaRG cells were thawed, plated at a density of approximately 100,000 cells/well in HepaRG Thaw, Plate, and General Purpose media (HPRG770, Thermo Fisher Scientific), and incubated for 48 hours. 0.5% DMSO was selected as vehicle control to balance the requisite need of DMSO in HepaRG cultures to maintain differentiation (for example, baseline metabolism, proportions of hepatocytes vs. cholangiocytes), while enabling further hepatic receptor pathway activation (for example, PXR and CAR) in response to chemical exposure. 48 hours after plating, the culture medium was replaced with HepaRG Serum-Free Incudtion Media. Cells were exposed to each test chemical in duplicate and maintained in CO2 incubators for another 48 hours. Chemical plates were thawed to room temperature and 200x concentrations of treatment groups were prepared. 8-point conentration-reponse curves were made with the highest exposure at 100 uM, followed by half-log dilutions, all in 0.5% DMSO. Each test plate contained variouse controls, induction positive controls (1mM phenobarbital), cytotoxicity positive controls ([…] aflatoxin B1), vehicle controls (0.5% DMSO), and total lysis controls (0.5% DMSO). Cell morphology images were taken using an Essen IncuCyte FLR automated microscope, with six 96-well plates imaged in about 24 minutes. Images were captured and exported and JPEG files. Spent culture media was transfered to black-well plates for the LDH assay, and remaining media was sorted at -80 C for later use. Cells were treated with RLT buffer and frozen until shipped for gene expression analysis. Total RNA was isolated from the cell suspension in 75 uL of Buffer RLT (Qiagen, Germantown, MD 20874) by Quintiles/Expression Analysis (Durham, NC) using a custom isolation procedure. Total RNA from each plate well was transferred to a preamplification plate. Fluidigm's 96.96 Dynamic ArrayTM (Fluidigm, Amsterdam, the Netherlands) technology was used for gene expression analyses by quantitative reverse transcription polymerase chain reaction (qRT-PCR, performed by Quintiles/Expression Analysis, Durham, NC)89. Standard TaqManTM Assays (Applied Biosystems/ThermoFisher Scientific, Foster City, CA) were used to assess the expression of 93 genes selected based on their selectivity and sensitivity to important hepatic receptors known to be modulated by environmental chemicals; importance in human hepatocyte functionality; and hepatotoxicity. […]
SMILES,outcome,AC50
CCCN(CCC)c1c([N+](=O)[O-])cc(C(F)(F)F)c(N)c1[N+](=O)[O-],inactive,
S=C(S)NCCNC(=S)S.[Mn+2].[S-]C([S-])=NCCN=C([S-])[S-].[Zn+2],,4.22 µM (active) and 2.04 µM (active) and 2.68 µM (active)
COC(=O)CSc1cc(N=c2sc(=O)n3n2CCCC3)c(F)cc1Cl,inactive,
CC(=O)[C@H]1CC[C@H]2[C@@H]3CCC4=CC(=O)CC[C@]4(C)[C@H]3CC[C@]12C,,34.1 µM (active)
CCCCCOC(=O)COc1cc(N2C(=O)C3=C(CCCC3)C2=O)c(F)cc1Cl,inactive,
CCNc1nc(N)nc(Cl)n1,inactive,
CCCCOC(=O)C(C)Oc1ccc(Oc2ccc(C(F)(F)F)cn2)cc1 (stereo not given),inactive,
CCOC(=O)C(C)Oc1ccc(Oc2nc3ccc(Cl)cc3o2)cc1 (stereo not given),inactive,
CCCN(CCC)C(=O)SCC,inactive,
C[C@]12CC[C@@H]3c4ccc(O)cc4C[C@@H](CCCCCCCCCS(=O)CCCC(F)(F)C(F)(F)F)[C@H]3[C@@H]1CC[C@@H]2O (stereo not given in full),,44.4 µM (active)
Oc1ccc(C(c2ccc(O)cc2)C(Cl)(Cl)Cl)cc1,,94 µM (active)
CCCOC(=O)NCCCN(C)C,inactive,
S=C([S-])NCCNC(=S)[S-].[Mn+2],,5.71 µM (active)
CC(C)(c1ccc(O)cc1)c1ccc(O)cc1,inactive,
COC(=O)c1ccc(I)cc1S(=O)(=O)NC(=O)Nc1nc(C)nc(OC)n1,inactive,
CCCCC(CC)CN1C(=O)C2C3C=CC(C3)C2C1=O (stereo not given),,78.7 µM (active)
CCN(CC)C(=O)c1cccc(C)c1,inactive,
C#C[C@]1(O)CC[C@H]2[C@@H]3CCC4=CC(=O)CC[C@@H]4[C@H]3CC[C@@]21CC,inactive,
CCOC(=O)C(C)Oc1ccc(Oc2cnc3cc(Cl)ccc3n2)cc1 (stereo not given),,14 µM (active)
c1ccc2[nH]c(-c3cscn3)nc2c1,inactive,

SMILES,outcome,AC50
Cc1nn(C)c(Oc2ccccc2)c1C=NOCc1ccc(C(=O)OC(C)(C)C)cc1,,2.87 µM (active)
O=C(c1ccccc1)C1CCCCC1,inactive,
CCC(C)OC(=O)N1CCCCC1CCO (stereo not given),inactive,
CCCOC(=O)c1ccc(C(=O)OCCC)nc1,inactive,
OB(O)O,inactive,
N#CSCSc1nc2ccccc2s1,inactive,
C[C@]12C[C@H](O)[C@H]3[C@@H](CCC4=CC(=O)CC[C@@]43C)[C@@H]1CC[C@@H]2C(=O)CO,inactive,
CC1(C)C(C=C(Cl)Cl)C1C(=O)OCc1cccc(Oc2ccccc2)c1 (stereo not given),inactive,
CSC(=O)c1cccc2nnsc12,inactive,
CCCCC(CC)COC(=O)c1ccccc1C(=O)O (stereo not given),inactive,
COC(=O)c1ccccc1C(=O)O,inactive,
CCCCOC(=O)[C@@H](C)Oc1ccc(Oc2ccc(C(F)(F)F)cn2)cc1,inactive,
CC(C)CCCCCCc1ccc(O)cc1,inactive,
O=C(O)C1(C(=O)Nc2ccc(Cl)cc2Cl)CC1,,67 µM (active)
CCN(Cc1c(F)cccc1Cl)c1c([N+](=O)[O-])cc(C(F)(F)F)cc1[N+](=O)[O-],,50 µM (active)
C#CCOC(=O)[C@@H](C)Oc1ccc(Oc2ncc(Cl)cc2F)cc1,inactive,
CC(C)(C)[C@@H](O)[C@@H](Cc1ccc(Cl)cc1)n1cncn1,inactive,
CCSC(=O)N(CC(C)C)CC(C)C,inactive,
C=CCOC(Cn1ccnc1)c1ccc(Cl)cc1Cl (stereo not given),,35.3 µM (active)
O=C(Nc1ccc([N+](=O)[O-])cc1Cl)c1cc(Cl)ccc1O,,2.69 µM (active)

# — PubChem BioAssay (EPA / NIEHS)
